Screens as filed in PubChem BioAssay.
Hits are enriched below; roughly 21% of the tested compounds scored in any of these assays.
IL-1B inflam inh: inhibitors of inflammasome signaling (IL-1 beta secretion); activity change, % at 57.5 µM; hit rate 4.7% among 360,000; AID 743279; THP-1 LPS/ATP IL-1B secretion, AlphaLISA, 16 h; hits give low values; in the data active = activity change below about -50%; inconclusive = mostly about -30% to -49%
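Secreted IL-1B measured by AlphaLISA bead assay after 16 h compound exposure of THP-1 cells; compounds (final up to 57.5 uM) added 1 h before LPS (250 ng/mL) and ATP (1.25 mM) stimulation; lower signal means less secretion.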
DT40 TDP1 CPT: growth inhibition of DT40 Tdp1-/-;hTDP1 cells with camptothecin (screen for TDP1 inhibitors). hit rate 12% among 420,000. chicken DT40 Tdp1-/-;hTDP1 cells + 20 nM CPT, ATP luminescence, 48 h. AID 686979. Potency, µM (top dose mostly 46.2 µM), for inactives: top-dose activity change, negative = growth inhibition, usual class: inhibitors; note: potency is the fitted concentration of half-maximal effect; nearly all actives have a fitted effect of over 55% in size
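Chicken DT40 Tdp1-/- cells stably complemented with human TDP1 were seeded at 400 cells/well in medium containing 20 nM camptothecin, exposed to pin-transferred compounds, and grown at 37 °C for at least 48 hr. Viability was read as ATP luminescence.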
ELG1 repair inh: blocks ELG1-dependent DNA repair in HEK293T cells | HEK293T ELG1-luciferase reporter, luminescence, 16 h; DNA damage induced by 5-fluorouridine | Potency, µM (doses to about 46.1 µM), without a hit: at the highest dose activity change, negative = inhibition, most hits filed as inhibitors | hit rate 2.3% among 330,000 | AID 504467; note: potency is the fitted concentration of half-maximal effect; nearly all actives have a fitted effect of over 55% in size
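5-Fluorouridine DNA damage + compound/DMSO, 2,000 cells/well, 16 h, 37 °C/5% CO2. ONE-Glo, 30 min RT, luminescence. Readout = decrease in reporter signal.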
RORg inh: blocks mouse ROR gamma transcriptional activity. P51450. Drosophila S2 Gal4-RORgamma UAS-luciferase reporter, 20 h. Potency, µM (doses to about 53.6 µM), for inactives: at the top dose activity change, negative = inhibition, usual class: inhibitors. hit rate 5.4% among 310,000. AID 2551; note: potency is the fitted concentration of half-maximal effect; nearly all actives have a fitted effect of over 60% in size
Target sequence (P51450 whole entry, looked up, the tested form may be a part): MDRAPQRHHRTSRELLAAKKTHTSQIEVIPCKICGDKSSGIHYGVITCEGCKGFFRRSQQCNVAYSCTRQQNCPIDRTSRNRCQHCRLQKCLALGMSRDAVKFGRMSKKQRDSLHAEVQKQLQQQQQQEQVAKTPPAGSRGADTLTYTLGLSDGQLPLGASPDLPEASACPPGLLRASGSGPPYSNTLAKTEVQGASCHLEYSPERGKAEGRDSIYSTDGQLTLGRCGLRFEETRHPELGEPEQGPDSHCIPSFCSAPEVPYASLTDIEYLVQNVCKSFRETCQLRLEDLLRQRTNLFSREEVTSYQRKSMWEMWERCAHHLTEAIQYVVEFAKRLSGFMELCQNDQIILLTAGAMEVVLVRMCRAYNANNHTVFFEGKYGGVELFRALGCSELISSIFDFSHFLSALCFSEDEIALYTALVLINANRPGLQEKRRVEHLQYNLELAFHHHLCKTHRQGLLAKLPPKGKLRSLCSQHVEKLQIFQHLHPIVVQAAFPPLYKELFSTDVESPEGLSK
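In this cell-based reporter format, copper sulfate (700 uM final) drives Gal4–ROR gamma fusion expression from a metallothionein promoter in Drosophila Schneider cells; compounds preincubated 1 hr, reporter read after 20 hr at ambient temperature.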
VP16 counter: counter-screen for ROR gamma inhibitors: Gal4-VP16 reporter | Drosophila S2 Gal4-VP16 UAS-luciferase, luminescence, 20 h | Potency, µM (titrated, usually from 53.6 µM), for the others: at the highest dose activity, negative = inhibition, usual class: inhibitors | hit rate 3.5% among 310,000 | AID 2546;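 note: Gal4-VP16 expression switched on by copper sulfate through the metallothionein promoter; potency is the fitted concentration of half-maximal effect; nearly all actives have a fitted effect of over 50% in size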
TDP1 cell noCPT: qHTS for Inhibitors of human tyrosyl-DNA phosphodiesterase 1 (TDP1): qHTS in cells in absence of CPT. hit rate 15% among 420,000. AID 686978, 2013. DT40 Tdp1-/- hTDP1 cells, no CPT, ATP luminescence, 48 h. Potency, µM (top dose mostly 46.2 µM), inactives show top-dose activity change, negative = growth inhibition, actives largely listed as inhibitors; note: potency is the fitted concentration of half-maximal effect; nearly all actives have a fitted effect of over 55% in size
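Compound effects on proliferation are scored in DT40 Tdp1-/-;hTDP1 cells in the absence of CPT. ATP levels (CellTiter-Glo luminescence) are recorded after a ≥48 hr, 37 °C incubation.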
Starred values were filed as active, the others as inactive; ? = inconclusive; nt = not tested or not shown; [ ] = another dose, or the depositor's remark. Unless noted, calls come from the whole dose curve; as a rule, active = well fitted curve in the direction sought with a large enough effect; inconclusive = small, poorly fitted or top-dose-only effect, or another doubt; inactive = no such curve, though single readings can be large; an effect the other way counts as inactive or inconclusive. % is set by controls: 0 for no effect and ±100 for the full control effect.

SMILES | IL-1B inflam inh | DT40 TDP1 CPT | ELG1 repair inh | RORg inh | VP16 counter | TDP1 cell noCPT
Cn1cc(/C=C(\C#N)C(=O)Nc2cccc([N+](=O)[O-])c2)c2ccccc21 | -26 | 13µM* | ? | -8% | 10% | 8.2µM*
N[C@@H](CCC(=O)N[C@@H](CS)C(=O)NCC(=O)O)C(=O)O | nt | ? | nt | nt | nt | -15%
O=C(CCCC(=O)OCC(Cl)=C(Cl)Cl)Nc1ccc(F)cc1 | 17 | -2% | 8% | 18% | 1% | -7%
Cc1ccc2nc(SCC(=O)NCc3ccc4c(c3)OCO4)nc(=O)n2c1 | -8 | -2% | 1% | nt | nt | 10%
O=C(Cn1ncc(Cl)c(Cl)c1=O)c1ccc(Cl)cc1 | -68* | 2.9µM* | ? | ? | -66% | 2.6µM*
CCN(CC)CCN(C(=O)c1ccc(S(=O)(=O)N(C)C2CCCCC2)cc1)c1nc2ccc(OC)cc2s1 | -77* | ? | 12% | -16% | -7% | -5%
CCCS(=O)(=O)NC(=O)C1(C)CCCN(C(=O)/C=C/c2ccccc2)C1 (centres undefined) | 31 | 6% | nt | nt | nt | 2%
CCOc1ccc(/C=N/Nc2cc(C)nc(N3CCOCC3)n2)cc1 | 30 | ? | ? | 31% | -8% | ?
Cc1c(OC(C)C(=O)NCCCN2CCOCC2)ccc2c1oc(=O)c1ccccc12 (centres undefined) | -7 | ? | 7% | 0% | 7% | -28%
C=C1NN(CC#N)C(=O)N1c1ccc(OCc2ccccc2)cc1 | nt | 8% | nt | nt | nt | ?
O=C(Nn1c(C2CCC2)nc2ccccc2c1=O)C1CCC1 | -9 | -6% | 2% | 9% | -9% | -11%
CCN(CC)c1cccc(O)c1 | nt | nt | nt | 11% | -2% | nt
CCC(C)(C)c1ccc(OCCCC[n+]2cccc(C)c2C)c(C(C)(C)CC)c1 | -93* | 0.52µM* | 2.6µM* | ? | 11µM* | 0.41µM*
Cc1ccc(-c2c[n+](CC(=O)c3ccc(Br)cc3)c3n2CCCCC3)cc1 | -95* | 1.5µM* | ? | -7% | ? | 1.6µM*
COc1ccccc1CNC(=O)c1cc2cccc3c2n1CC(C)S3 (centres undefined) | nt | 21µM* | nt | nt | nt | 23µM*
CCN(c1ccccc1)c1ncnc2c1cnn2-c1ccc(OC)cc1 | nt | 8.2µM* | nt | nt | nt | 5.2µM*
Cc1cc(N)n(-c2ccc3ccccc3c2)n1 | 14 | -16% | ? | 0% | 2% | -2%
O=C(Nn1c(C2CCCCC2)nc2ccccc2c1=O)c1ccc(Cl)c([N+](=O)[O-])c1 | -224* | ? | 0% | ? | ? | ?
CCOC(=O)c1c(C)oc2nc(C)nc(N3CCN(c4cc(Cl)ccc4C)CC3)c12 | nt | 4.6µM* | nt | nt | nt | 21µM*
CCC(=O)N1CCN(c2ccc(NC(=O)c3ccc4c(c3)OCCO4)cc2)CC1 | 19 | -16% | ? | 14% | -12% | 10%
Cc1cc(C)c2nc(C(F)(F)F)nc(N3CCN(C(=O)c4ccco4)CC3)c2c1 | ? | 26µM* | nt | 1µM* | 0.89µM* | ?
C=CCC(CC=C)(NC(=O)c1ccccc1C(=O)O)c1ccccc1 | 21 | 3% | 0% | -4% | 5% | 1%
CN1CCN(c2ccccc2NS(=O)(=O)c2ccc3c(c2)CCN3C(=O)C2CCC2)CC1 | -9 | 15µM* | nt | nt | nt | ?
CC1CC(C)CN(S(=O)(=O)c2ccc(NC(=O)CN3CCCCCC3)cc2)C1 (centres undefined) | -53* | 16µM* | -30% | nt | nt | 21µM*
CCOC(=O)C1=CCN(S(=O)(=O)c2ccccc2C)C1c1ccccc1 (centres undefined) | 16 | 29µM* | nt | nt | nt | 18µM*
SMILES | IL-1B inflam inh | DT40 TDP1 CPT | ELG1 repair inh | RORg inh | VP16 counter | TDP1 cell noCPT
COC(=O)c1c(-c2cccnc2)csc1NC(=O)c1cc(C)on1 | -7 | ? | ? | ? | 27% | 16µM*
O=C(Nc1ccc2oc(-c3ccc(Br)cc3)nc2c1)c1cc2ccccc2o1 | nt | ? | nt | nt | nt | 10µM*
O=c1c2c([nH]c3ccccc13)CCCCCC2 | 30 | 23µM* | -15% | 26% | -14% | 16µM*
O=S(=O)(NCC1CCCN(Cc2ccccc2)C1)c1cccc2cccnc12 (centres undefined) | ? | -2% | -6% | -30% | 1% | -4%
CNC(=S)N/N=C/c1c(C(=O)OC)cnn1-c1ccc(F)cc1F | 2 | ? | ? | 8.9µM* | ? | 16µM*
O=C(Cn1cnc2ccccc21)N/N=C/c1ccccc1 | 0 | -11% | 4% | -11% | 0% | -20%
CCOc1ccc(CNS(=O)(=O)c2cc3c(cc2C)NC(=O)CO3)cc1OC | nt | -12% | nt | nt | nt | -4%
Cc1cc(C)cc(NC(=O)CSCc2cc(=O)c3cc(Cl)ccc3[nH]2)c1 | nt | 8% | nt | nt | nt | -1%
CC(C)Oc1cc(F)ccc1-c1cc(C(=O)NCc2ccccc2)[nH]n1 | -26 | -1% | nt | nt | nt | -32%
NS(=O)(=O)c1ccc(CCNC(=O)CSc2ncnc3ccccc23)cc1 | 6 | -5% | -12% | 2% | 5% | -18%
Cc1cc(NC(=O)CCC(=O)N(CCC(C)C)CC(=O)NCC2CCCO2)no1 (centres undefined) | 39 | 5% | 1% | -2% | 2% | 0%
Cn1c2ccccc2c(=O)c2c(=O)n(C3CCCCCC3)c(C3CCCCC3)nc21 | 28 | 15µM* | -7% | -2% | -11% | 13µM*
COc1ccccc1N(CN1CCCC1=O)C(=O)c1c(F)cccc1Cl | 11 | 21µM* | 7% | 1%[0.365 µM] | nt | 10µM*
Cc1[nH][nH]c(=O)c1C(c1ccc(O)c(Br)c1)c1c(C)[nH][nH]c1=O | -73* | -27% | 2% | 5% | -12% | ?
O=C(O)c1cc(S(=O)(=O)NCCCN2CCCC2=O)ccc1Cl | 7 | -2% | ? | nt | nt | 9%
CC(=O)N[C@@H](CSC(=O)[C@]1([C@@H](O)C(C)C)NC(=O)[C@H](C)[C@@H]1O)C(=O)O | nt | nt | nt | ? | -27%[10 µM] | nt
CCOc1ccc(C(=O)NNC(=O)CNC(=O)c2ccc(C)s2)cc1OC | 27 | -2% | 26% | nt | nt | 1%
CN(CC(=O)Nc1ccccc1Br)C(=O)c1ccccc1OCc1ccccc1Cl | -82* | ? | nt | nt | nt | 18µM*
Cn1cc(/C=C2\SC(=S)N(N3CCOCC3)C2=O)c2ccccc21 | 7 | 13% | ? | -2% | -9% | 1%
COc1ccc(-c2cc(=O)n(-c3ccc([N+](=O)[O-])cc3)[nH]2)cc1 | 3 | ? | ? | 4%[10 µM] | -5% | 16µM*
